Data on six compounds can be found in PubChem BioAssay (EPA / NIEHS).

The structures appear in SMILES notation. Calls of active or inactive are those of the source. The calls were made as follows: active = hit-call score of the fitted dose curve at least 0.9, where 1 is the maximum; inactive = score below 0.9.

Common to all, as to details: mRNA level, 48 h; actives raise or lower the signal
Read-out in assay [1]: Bcl-2 (BAX) gene, BAX (gene 581)
Description: LTEA_HepaRG_BAX: Life Technologies and Expression Analysis (LTEA) Assay for Bcl-2 (BAX) gene using HepaRG (AID 2283470). Put shortly: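 Human HepaRG cells treated in duplicate for 48 h across eight concentrations (max 100 uM, 0.5% DMSO); BAX expression measured by qRT-PCR.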

Read-out in assay [2]: adenosine kinase (ADK) gene, ADK (gene 132)
Description: LTEA_HepaRG_ADK: Life Technologies and Expression Analysis (LTEA) Assay for adenosine kinase (ADK) gene using HepaRG (AID 2283471). In short, it runs like this: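 HepaRG (human liver), 48 h chemical exposure, 8-pt half-log series, top 100 uM, 0.5% DMSO vehicle. Readout: ADK mRNA by qRT-PCR vs housekeeping genes; bidirectional curve fit relative to DMSO baseline.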

Read-out in assay [3]: Alpha-fetoprotein (AFP) gene, AFP (gene 174)
Description: LTEA_HepaRG_AFP: Life Technologies and Expression Analysis (LTEA) Assay for Alpha-fetoprotein (AFP) gene using HepaRG (AID 2283472). Put shortly: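 Measures AFP mRNA change in HepaRG after 48 h chemical exposure (8 half-log concentrations, highest 100 uM, 0.5% DMSO). Fold change relative to DMSO, fitted in both directions.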

Read-out in another assay: BCL2L11 (gene 10018)
Put plainly: LTEA_HepaRG_BCL2L11: Life Technologies and Expression Analysis (LTEA) Assay for Bcl-2 (BCL2L11) gene using HepaRG (AID 2283473). In short, it runs like this: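 HepaRG, 48 h exposure, 8-pt half-log series from 100 uM in 0.5% DMSO, duplicates; qRT-PCR (Fluidigm TaqMan) for BCL2L11, housekeeping-normalized; bidirectional curve fit relative to DMSO baseline.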

Read-out in assay [4]: Apolipoprotein A-V (APOA5) gene, APOA5 (gene 116519)
Put plainly: LTEA_HepaRG_APOA5: Life Technologies and Expression Analysis (LTEA) Assay for Apolipoprotein A-V (APOA5) gene using HepaRG (AID 2283474). In short, it runs like this: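 HepaRG, 48 h chemical exposure in serum-free induction medium, 8-pt half-log series (top 100 uM), 0.5% DMSO vehicle, duplicates. Readout: APOA5 mRNA by qRT-PCR, housekeeping-normalized; bidirectional fit vs DMSO baseline.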

Read-out in assay [5]: Apoptosis regulator Bcl-2 (Homo sapiens) (UniProt P10415)
Description: LTEA_HepaRG_BCL2: Life Technologies and Expression Analysis (LTEA) Assay for Bcl-2 gene using HepaRG (AID 2283475). In short, it runs like this: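 Each chemical was tested in duplicate on HepaRG cultures held in serum-free induction medium for 48 h, highest concentration 100 uM with half-log dilutions. Transcript levels came from multiplexed qRT-PCR, normalised to housekeeping genes; activity was scored in either direction relative to DMSO.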

Read-out in assay [6]: Bcl-2 (BID) gene, BID (gene 637)
Description: LTEA_HepaRG_BID: Life Technologies and Expression Analysis (LTEA) Assay for Bcl-2 (BID) gene using HepaRG (AID 2283476). Put shortly:
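Assay used HepaRG hepatic cells treated 48 h in serum-free medium with half-log dilutions from 100 uM. Endpoint: BID mRNA, qRT-PCR, normalized to ACTB/GAPDH/POLR2A.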

Read-out in the next assay: Caspase-3 (Homo sapiens) (UniProt P42574)
Description: LTEA_HepaRG_CASP3: Life Technologies and Expression Analysis (LTEA) Assay for cysteine-aspartic acid protease (CASP3) using HepaRG (AID 2283477). Put shortly:
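HepaRG, 48 h exposure, 8 conc. (top 100 uM, half-log steps, duplicate), 0.5% DMSO vehicle; qRT-PCR of CASP3 transcript, housekeeping-normalised (ACTB/GAPDH/POLR2A); bidirectional curve fit vs DMSO baseline.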

Read-out in assay [7]: Cytochrome P450 (CYP24A1), CYP24A1 (gene 1591)
Description: LTEA_HepaRG_CYP24A1: Life Technologies and Expression Analysis (LTEA) Assay for Cytochrome P450 (CYP24A1) using HepaRG (AID 2283478). Put shortly:
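qRT-PCR read-out: CYP24A1 transcript levels normalized to three housekeeping genes, bidirectional curve fits against 0.5% DMSO baseline. Human HepaRG cells treated 48 h with chemicals at eight concentrations from 100 uM in half-log steps.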

Read-out in assay [8]: Cytochrome P450 (CYP1A2), CYP1A2 (gene 1544)
Put plainly: LTEA_HepaRG_CYP1A2: Life Technologies and Expression Analysis (LTEA) Assay for Cytochrome P450 (CYP1A2) using HepaRG (AID 2283479). Put shortly: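 HepaRG, 48 h exposure, top 100 uM, half-log 8-pt, 0.5% DMSO vehicle, duplicates. Readout: TaqMan qRT-PCR of CYP1A2 mRNA, housekeeping-normalized (ACTB/GAPDH/POLR2A). Gain/loss fit relative to DMSO baseline.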

Read-out in assay [9]: cysteine-aspartic acid protease (CASP8), CASP8 (gene 841)
Put plainly: LTEA_HepaRG_CASP8: Life Technologies and Expression Analysis (LTEA) Assay for cysteine-aspartic acid protease (CASP8) using HepaRG (AID 2283480). In short, it runs like this:
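CASP8 transcript measured by TaqMan qRT-PCR with ACTB/GAPDH/POLR2A normalization, after 48 h chemical exposure of HepaRG cells in serum-free induction medium. Eight concentrations, top 100 uM, half-log steps, 0.5% DMSO vehicle; fits in both directions versus DMSO.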

Read-out in assay [10]: Cytochrome P450 (CYP2B6), CYP2B6 (gene 1555)
Description: LTEA_HepaRG_CYP2B6: Life Technologies and Expression Analysis (LTEA) Assay for Cytochrome P450 (CYP2B6) using HepaRG (AID 2283481). In short, it runs like this:
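Read-out is CYP2B6 mRNA by TaqMan qRT-PCR, normalized to three housekeeping genes and fitted bidirectionally against 0.5% DMSO baseline. Human HepaRG cells received test chemicals for 48 h, top concentration 100 uM, half-log dilutions.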

Read-out in assay [11]: Cytochrome P450 2C19 (Homo sapiens) (UniProt P33261)
Put plainly: LTEA_HepaRG_CYP2C19: Life Technologies and Expression Analysis (LTEA) Assay for CYP2C19 using HepaRG (AID 2283482). In short, it runs like this:
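HepaRG, 48 h chemical exposure, 8-pt half-log series from 100 uM in 0.5% DMSO, duplicates. Readout: CYP2C19 mRNA by TaqMan qRT-PCR, housekeeping-normalized. Bidirectional fit vs DMSO baseline; phenobarbital 1mM as induction control.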

Read-out in the next assay: CYP2C8 (gene 1558)
Put plainly: LTEA_HepaRG_CYP2C8: Life Technologies and Expression Analysis (LTEA) Assay for CYP2C8 using HepaRG (AID 2283483). Put shortly: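 CYP2C8 expression measured by TaqMan qRT-PCR and normalized to three housekeeping genes. HepaRG cultures were treated for 48 h with an eight-point half-log series topping at 100 uM, vehicle 0.5% DMSO, duplicates; fitted both directions against DMSO.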

Read-out in another assay: CYP2C9 (gene 1559)
Put plainly: LTEA_HepaRG_CYP2C9: Life Technologies and Expression Analysis (LTEA) Assay for CYP2C9 using HepaRG (AID 2283484). In short, it runs like this:
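CYP2C9 transcript level, quantified by TaqMan qRT-PCR against three housekeeping genes, was fitted bidirectionally relative to 0.5% DMSO. HepaRG cultures were treated 48 h, in duplicate, at eight half-log concentrations topping at 100 uM.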

Read-out in another assay: CYP2E1 (gene 1571)
Put plainly: LTEA_HepaRG_CYP2E1: Life Technologies and Expression Analysis (LTEA) Assay for CYP2E1 using HepaRG (AID 2283485). In short, it runs like this: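 Assay uses 48 h exposure of HepaRG hepatic cells, eight concentrations to 100 uM. Expression of CYP2E1 is quantified by TaqMan qRT-PCR with ACTB, GAPDH and POLR2A normalization; curves fitted in both directions relative to vehicle.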

Read-out in the next assay: CYP4A11 (gene 1579)
Put plainly: LTEA_HepaRG_CYP4A11: Life Technologies and Expression Analysis (LTEA) Assay for CYP4A11 using HepaRG (AID 2283486). In short, it runs like this: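 CYP4A11 transcript levels were quantified by TaqMan qRT-PCR after HepaRG human liver cells were treated for 48 hours with test chemicals (top 100 uM, half-log dilutions, 0.5% DMSO). Gain or loss of signal was fitted relative to DMSO.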

Read-out in assay [12]: DNA damage-inducible transcript 3 (DDIT3), DDIT3 (gene 1649)
Put plainly: LTEA_HepaRG_DDIT3: Life Technologies and Expression Analysis (LTEA) Assay for DNA damage-inducible transcript 3 (DDIT3) using HepaRG (AID 2283488). In short, it runs like this: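 Eight-point concentration-response (100 uM highest, half-log dilutions) in HepaRG, 48 h, duplicate wells. Endpoint: qRT-PCR mRNA, normalized (ACTB, GAPDH, POLR2A), bidirectional fitting with DMSO as baseline.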

Read-out in assay [13]: Pro-epidermal growth factor (Homo sapiens) (UniProt P01133)
Description: LTEA_HepaRG_EGF: Life Technologies and Expression Analysis (LTEA) Assay for Epidermal growth factor (EGF) using HepaRG (AID 2283489). In short, it runs like this:
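qRT-PCR readout of EGF transcript after 48 h chemical exposure of HepaRG cells; eight concentrations from 100 uM down in half-log steps, duplicate wells, 0.5% DMSO vehicle. Bidirectional curve fitting against DMSO baseline.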

Read-out in assay [14]: Cytochrome P450 3A4 (Homo sapiens) (UniProt P08684)
Description: LTEA_HepaRG_CYP3A4: Life Technologies and Expression Analysis (LTEA) Assay for CYP3A4 using HepaRG (AID 2283487). Put shortly: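 CYP3A4 transcript measured by TaqMan qRT-PCR and normalized to three housekeeping genes after 48 h chemical exposure of human HepaRG cells. Top concentration 100 uM, half-log steps, 0.5% DMSO vehicle; gain or loss fitted against DMSO baseline.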

Chain of Cytochrome P450 2C19 (Homo sapiens) (P33261 whole entry, looked up): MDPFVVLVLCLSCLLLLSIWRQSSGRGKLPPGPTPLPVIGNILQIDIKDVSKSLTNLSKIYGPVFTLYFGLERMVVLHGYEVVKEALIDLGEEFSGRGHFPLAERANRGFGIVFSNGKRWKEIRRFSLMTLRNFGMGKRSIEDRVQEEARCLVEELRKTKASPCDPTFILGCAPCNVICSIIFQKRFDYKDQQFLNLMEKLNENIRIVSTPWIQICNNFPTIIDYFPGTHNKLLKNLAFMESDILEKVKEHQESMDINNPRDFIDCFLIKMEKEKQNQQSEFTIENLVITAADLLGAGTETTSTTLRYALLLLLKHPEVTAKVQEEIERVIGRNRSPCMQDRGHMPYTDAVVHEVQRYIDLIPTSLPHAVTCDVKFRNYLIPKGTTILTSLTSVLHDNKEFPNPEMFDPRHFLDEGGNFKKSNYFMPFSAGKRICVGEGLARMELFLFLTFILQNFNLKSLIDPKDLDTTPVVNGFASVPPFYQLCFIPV
Chain of Apoptosis regulator Bcl-2 (Homo sapiens) (P10415 whole entry, looked up): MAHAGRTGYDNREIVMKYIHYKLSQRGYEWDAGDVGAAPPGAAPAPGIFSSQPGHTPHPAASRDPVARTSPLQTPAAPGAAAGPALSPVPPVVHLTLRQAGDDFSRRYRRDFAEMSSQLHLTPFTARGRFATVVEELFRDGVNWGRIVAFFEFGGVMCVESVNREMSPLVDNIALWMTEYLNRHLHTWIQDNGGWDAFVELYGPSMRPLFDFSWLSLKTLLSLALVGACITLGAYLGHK
Chain of Caspase-3 (Homo sapiens) (P42574 whole entry, looked up): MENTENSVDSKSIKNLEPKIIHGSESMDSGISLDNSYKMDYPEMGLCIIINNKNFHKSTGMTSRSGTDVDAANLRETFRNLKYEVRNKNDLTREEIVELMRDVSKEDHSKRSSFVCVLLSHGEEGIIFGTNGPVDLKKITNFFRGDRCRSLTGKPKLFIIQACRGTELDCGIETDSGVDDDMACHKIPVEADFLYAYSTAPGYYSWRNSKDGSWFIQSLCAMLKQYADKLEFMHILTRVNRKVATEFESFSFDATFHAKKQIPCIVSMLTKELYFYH
Chain of Cytochrome P450 3A4 (Homo sapiens) (P08684 whole entry, looked up): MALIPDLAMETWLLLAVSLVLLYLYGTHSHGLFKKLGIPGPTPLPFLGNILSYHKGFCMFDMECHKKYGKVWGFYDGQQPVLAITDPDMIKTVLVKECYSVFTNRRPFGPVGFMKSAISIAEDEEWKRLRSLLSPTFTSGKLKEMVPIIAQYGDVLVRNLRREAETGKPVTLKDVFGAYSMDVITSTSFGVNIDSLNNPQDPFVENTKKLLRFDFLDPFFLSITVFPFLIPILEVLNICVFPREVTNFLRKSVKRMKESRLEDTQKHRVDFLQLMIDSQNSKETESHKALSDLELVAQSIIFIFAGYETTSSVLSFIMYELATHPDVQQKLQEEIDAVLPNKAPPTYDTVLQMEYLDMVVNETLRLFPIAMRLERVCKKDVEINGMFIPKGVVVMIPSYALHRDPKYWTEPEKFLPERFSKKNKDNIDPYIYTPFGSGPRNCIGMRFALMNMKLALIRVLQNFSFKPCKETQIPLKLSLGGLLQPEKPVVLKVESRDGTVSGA

As a reminder, the AC50 is the concentration giving half of the maximal activity seen. As to `Cc1cc(SC2=C(O)C[C@@](CCc3ccc(N)cc3)(C(C)C)OC2=O)c(C(C)(C)C)cc1CO`, the result (in assay [1]; in assay [2]; in assay [3]; with BCL2L11 (gene 10018); in assay [4]; in [5]) was inactive. The result (in assay [6]; in the assay with Caspase-3 (Homo sapiens); in assay [7]; in assay [9]; with CYP2C9 (gene 1559); in assay [12]) was inactive. In addition, the AC50 was 0.572 µM (active) in [8]; 2.89 µM (active) in assay [10]; 0.972 µM (active) in assay [11]; 3.03 µM (active) in the assay with CYP2C8 (gene 1558); 7.16 µM (active) with CYP2E1 (gene 1571); 2.25 µM (active) with CYP4A11 (gene 1579). For the same compound, the AC50 in [13] is 6.35 µM (active).
`CCCCC(CC)CO` (stereo not drawn): the compound was called inactive (in assay [1]; in [2]; in assay [3]; with BCL2L11 (gene 10018); in assay [4]; in assay [5]). Further, the call (in assay [6]; with Caspase-3 (Homo sapiens); in [7]; in [9]; in [10]; in assay [11]) was inactive. The compound was called inactive (with CYP2C8 (gene 1558); in the assay with CYP2C9 (gene 1559); in the assay with CYP2E1 (gene 1571); with CYP4A11 (gene 1579); in assay [13]). Besides, in [8], the AC50 was 50 µM (active).
Turning to `CC(C)(C)c1ccccc1`, the compound was classed as inactive (in assay [1]; in assay [2]; in assay [3]; with BCL2L11 (gene 10018); in assay [4]; in assay [5]). In addition, the outcome (in assay [6]; in the assay with Caspase-3 (Homo sapiens); in assay [7]; in assay [8]; in assay [9]; in assay [10]) was inactive. Further, the call (in [11]; with CYP2C8 (gene 1558); in the assay with CYP2C9 (gene 1559); with CYP2E1 (gene 1571); in the assay with CYP4A11 (gene 1579); in [14]) was inactive. In addition, the compound was called inactive in assay [13].
As to `CC(C)(O)c1ccc(CNC(=O)c2cccnc2Oc2ccc(F)cc2)cc1`, the compound was called inactive (in [1]; in assay [2]; in assay [3]; with BCL2L11 (gene 10018); in assay [4]; in assay [5]). For the same compound, the outcome (in assay [6]; with Caspase-3 (Homo sapiens); in assay [7]; in [8]; in assay [9]; with CYP2C8 (gene 1558)) was inactive. In addition, the result (in the assay with CYP2C9 (gene 1559); in [12]; in assay [13]) was inactive. Moreover, the AC50 in [10] was 0.432 µM (active); in assay [11], 8.99 µM (active); with CYP2E1 (gene 1571), 37.9 µM (active); with CYP4A11 (gene 1579) it was 10.2 µM (active).
With `Oc1ccc(O)cc1`, the outcome (in assay [1]; in assay [2]; in [3]; with BCL2L11 (gene 10018); in [4]; in assay [5]) was inactive. Moreover, the compound was called inactive (in assay [6]; in the assay with Caspase-3 (Homo sapiens); in assay [7]; in assay [9]; in [10]; in assay [11]). Also, the compound was called inactive (with CYP2C8 (gene 1558); in the assay with CYP2C9 (gene 1559); with CYP2E1 (gene 1571); in assay [14]; in assay [12]; in [13]). Further, in assay [8], the AC50 is 50 µM (active).
Consider `CC(C)c1cccc(C(C)C)c1NC(=O)NS(=O)(=O)c1cc(C(C)(C)O)co1`, for which the outcome (in [1]; in assay [2]; in assay [3]; with BCL2L11 (gene 10018); in assay [4]; in assay [5]) was inactive. Further, the outcome (in assay [6]; with Caspase-3 (Homo sapiens); in assay [7]; in [8]; in assay [9]; in the assay with CYP2C8 (gene 1558)) was inactive. Further, the call (with CYP2C9 (gene 1559); in assay [12]; in [13]) was inactive. In addition, the AC50 in assay [10] was 5.18 µM (active); in assay [11], 8.04 µM (active); in the assay with CYP2E1 (gene 1571), 33.9 µM (active); in the assay with CYP4A11 (gene 1579), 29.5 µM (active).
